In the library only some 3.3% were active in any assay of this set; here they are far more common.
AmpC detergent: AmpC beta-lactamase inhibition with detergent present | Potency, µM (titrated, usually from 114 µM), for inactives: at the top dose activity change, negative = inhibition, most hits filed as inhibitors | AmpC hydrolysis of nitrocefin, absorbance 480 nm, 0.01% Triton | P00811 | 0.041% of 370,000 active | AID 485294;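 further: 0% = no-compound wells and -100% = no-enzyme wells; nearly all actives have a fitted effect of over 25% in size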
Target sequence (P00811 whole entry, looked up): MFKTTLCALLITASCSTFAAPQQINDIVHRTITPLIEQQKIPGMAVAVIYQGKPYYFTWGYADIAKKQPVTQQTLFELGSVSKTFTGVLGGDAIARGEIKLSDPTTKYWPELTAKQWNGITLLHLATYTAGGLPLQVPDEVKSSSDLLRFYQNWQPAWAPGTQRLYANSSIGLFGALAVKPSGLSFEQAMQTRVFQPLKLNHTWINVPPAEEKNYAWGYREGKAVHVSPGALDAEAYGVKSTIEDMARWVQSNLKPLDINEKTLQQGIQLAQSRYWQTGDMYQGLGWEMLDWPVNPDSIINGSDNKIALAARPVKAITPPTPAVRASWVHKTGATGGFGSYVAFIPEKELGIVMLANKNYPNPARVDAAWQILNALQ
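20 mM phosphate pH 7.0 + 0.01% (detergent screen) or 0.0001% Triton X-100; 5.3 nM AmpC reagent; cpd preinc 15 min RT; nitrocefin (800 uM stock) to start; A480 q20 s × 4 min; Activity was normalised to no-enzyme and no-compound control wells.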
AmpC no deterg: inhibitors of E. coli AmpC beta-lactamase without detergent | 0.52% of 330,000 active | Potency, µM (highest dose often 57.1 µM), without a hit: top-dose activity change, negative = inhibition, usual class: inhibitors | P00811 | AmpC nitrocefin hydrolysis, absorbance 480 nm, 0.0001% Triton | AID 485341;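 further: plate controls were no compound for no effect and no enzyme for full effect; nearly all actives have a fitted effect of over 20% in size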
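AmpC (5.3 nM in the dispensed reagent) in 20 mM phosphate pH 7.0 with 0.01% (detergent screen) or 0.0001% Triton X-100 was preincubated with compounds for 15 min at room temperature. Nitrocefin was then added from an 800 uM solution, and hydrolysis was followed at 480 nm.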
Sm TGR inh: inhibitors of Schistosoma mansoni thioredoxin glutathione reductase; Q962Y6; purified TGR, DTNB reduction, TNB absorbance 405 nm; Potency, µM (highest dose often 114 µM), inactives show top-dose activity change, negative = inhibition, hits mostly inhibitors; 3% of 360,000 active; AID 485364; further: nearly all actives have a fitted effect of over 60% in size
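First, TGR (20 nM dispensed) and NADPH were mixed with compound. Second, a 15 min room-temperature incubation followed. Third, further NADPH and then DTNB were added to start the reaction. Finally, TNB absorbance was monitored kinetically.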
An asterisk follows results filed as active; ? = inconclusive; · = not tested or not shown; [ ] = remark or other dose. The call rests on the fitted dose curve; in most records, active means well fitted curve in the direction sought with a large enough effect; inconclusive means small, poorly fitted or top-dose-only effect, or another doubt; inactive means no such curve, though single readings can be large; an effect the other way counts as inactive or inconclusive. Unless noted, on the % scale 0 is the no-effect control and ±100 the full control effect; potency means the concentration at half of the fitted maximal effect.

SMILES	AmpC detergent	AmpC no deterg	Sm TGR inh
Cc1ccc(S(=O)(=O)c2cn(Cc3ccccc3)c3cc(N4CCCC4)c(F)cc3c2=O)cc1C	13.1%	·	1.3%
COc1ccc(C(=O)c2c(N)c(-c3nc(-c4ccccc4)cs3)c3ccccn23)cc1	-6.0%	·	-7.9%
CCOC(=O)NC1(NCc2ccccc2)Oc2ccccc2O1	-4.5%	-16.1%	31.6µM*
O=C1Nc2ccccc2N=C(c2ccccc2)C1N1CCOCC1 (stereo not drawn)	-13.3%	-18.1%	1.2%
Cc1ccc(CN2CCNC(=O)C2CC(=O)O)o1 (stereo not drawn)	?	-6.2%	44.7µM*
Cc1cc(C)cc(NC(=O)CSc2oc(-c3ccccc3)nc2S(=O)(=O)c2ccccc2)c1	-5.0%	·	-3.4%
C/C(O)=C(/C#N)c1nc2ccccc2[nH]1	1.6%	-1.9%	0.6%
Cc1cc(C=O)c(C)n1-c1cccc(C(=O)O)c1	4.4%	-5.9%	0.0%
O=c1c(NCCc2ccccc2)c(-c2ccccc2)c1=O	0.7%	-16.6%	-6.4%
CC(=O)/C(N=Nc1nc2c([nH]1)c(=O)n(C)c(=O)n2C)=C(\C)O	1.6%	73.7%	22.1%
Cc1ccc(-c2cc(-c3ccccc3)c(C#N)c(N)n2)o1	-1.2%	-23.3%	3.55µM*
Cc1ccc(/C=C/C(=O)O)cc1S(=O)(=O)NCCO	-5.8%	-5.7%	44.7µM*
c1ccc(N2CCN(c3nc4ccccc4n4cnnc34)CC2)cc1	-13.5%	1.0%	4.1%
O=C(CCSCCC(=O)N1CCCC1)N1CCCC1	-1.0%	-1.1%	39.8µM*
O=C(c1cc(COc2ccc(F)cc2F)on1)N1CCN(C(=O)c2ccco2)CC1	-1.6%	70.2%	25.1µM*
O=C(c1cc2ccccc2oc1=O)N(Cc1cccs1)Cc1cccs1	?	-14.6%	-0.7%
COc1ccc(-n2cc3c(c2-c2cccc(Br)c2)c(=O)n(C)c(=O)n3C)cc1OC	22.9%	·	-9.2%
CC(=O)c1sc(C(=O)O)c(-c2ccco2)c1-c1ccco1	-6.9%	-23.4%	20µM*
COCCN=c1scc(-c2ccccc2)n1/N=C/c1c[nH]c2ccccc12	-11.0%	26.1%	-7.5%
Oc1ccc2c3c1O[C@H]1c4[nH]c5ccccc5c4C[C@@]4(O)C(C2)N(CC2CC2)CC[C@]314	-4.7%	-7.0%	17.8µM*
Nc1c2c(nc3sc4c(c13)CCCCC4)CCCCC2	-0.3%	-26.1%	2.8%
COc1ccc(-n2c(=S)[nH]c3c(oc4ccccc43)c2=O)cc1	?	-26.0%	-7.1%
CCCCCCC(=O)N(O)C1CC(=O)N(c2ccc(Cl)cc2)C1=O (stereo not drawn)	-13.8%	-52.1%	0.562µM*
O=C(CN(Cc1ccccc1)C(=O)CCl)c1cccc(Br)c1	?	-17.4%	8.91µM*
COc1cccc(NS(=O)(=O)c2cc3c(cc2C)N(C(C)=O)CCO3)c1	-3.5%	2.7%	7.6%
SMILES	AmpC detergent	AmpC no deterg	Sm TGR inh
Oc1ccc(O)c(-c2cnns2)c1	-3.2%	-13.6%	79.4µM*
CCOc1ccc(N(CC)S(=O)(=O)N2CCCC(C(=O)Nc3ccc(NC(C)=O)cc3)C2)cc1 (stereo not drawn)	16.4%	·	-0.6%
CCOC(=O)c1ccccc1NC(=O)N1CCC(CN2CCCCC2)CC1	19.4%	·	-3.5%
COc1ccc(C(C)=O)cc1COC(=O)CNC(=O)c1ccccc1F	-6.0%	-16.7%	8.91µM*
CC1CCN(C(=O)/C(=C\c2cccs2)NC(=O)c2ccccc2)CC1	-1.3%	-48.2%	3.98µM*
COc1cc(OC)c(NC(=O)CN2C(=O)CCn3nc(-c4cccn4C)cc32)cc1Cl	2.3%	·	-19.2%
COc1ccc(OC)c(NC(=O)Cn2ccn(-c3ccc(OC)c(OC)c3)c(=O)c2=O)c1	23.1%	·	1.0%
CN(Cc1ccccc1)c1ncnc2c1nnn2C	3.4%	·	4.5%
O=C(Nc1nc2n(n1)C(c1ccc(F)cc1)C=C(c1ccc(Cl)cc1)N2)c1ccco1 (stereo not drawn)	0.7%	·	0.4%
Cc1cc(=O)oc2c(CN3CCN(C)CC3)c(O)c(Cl)cc12	?	-25.1%	50.1µM*
CCn1nc(C)cc1C(=O)N1CCCC(N2CCN(c3cccc(Cl)c3)CC2)C1 (stereo not drawn)	4.9%	217.0%	1.9%
Cc1ccc(OCc2nc(-c3ccc(C(=O)N4CCN(c5ccccc5F)CC4)cc3)oc2C)cc1	-0.8%	·	0.9%
O=C1C=C(NCc2ccccc2)c2ccccc2C1=O	-2.1%	-42.4%	28.2µM*
O=C(NC(=S)Nc1ccccc1Cl)c1csnn1	-10.7%	-35.4%	22.4µM*
CCN(CC)C1=CC(=O)OC12CCCCC2	-6.9%	-10.5%	1.58µM*
O=C1COc2ccc(C(=O)NC3CC3)cc2N1	6.7%	-11.0%	3.1%
O=C(/C=C/c1ccc(F)cc1)N1CCCN(C(=O)/C=C/c2ccc(F)cc2)CC1	5.7%	100.7%	-2.0%
CCCCn1c(SCC(=O)c2ccccc2)nc2sc3c(c2c1=O)CCCC3	16.4%	·	-3.6%
CC1=C(C(=O)NCc2cccc(Cl)c2)C2(CCCCCC2)OC1=O	-3.4%	·	-9.0%
O=C(NCCc1ccc(Cl)cc1)c1ccc(CS(=O)(=O)Cc2ccc(Cl)cc2)o1	-1.2%	·	-0.2%
CCCCN(CC)CCCNC(=O)Cn1nc(CC)n2c(cc3sccc32)c1=O	22.9%	·	1.0%
Cn1c(=O)c2[nH]c(-c3ccccc3)nc2n(C)c1=O	-9.8%	-19.3%	-10.4%
Cc1ccccc1CNC(=O)CN1C(=O)C2CCCCN2c2ccc(C(=O)N3CCCC3)cc21 (stereo not drawn)	-4.9%	·	-16.6%
CCOC(=O)N1CCc2c(sc3c2c(=O)n(Cc2ccccc2)c(=O)n3Cc2c(F)cccc2Cl)C1	9.6%	·	1.7%
Cc1ccc(S(=O)(=O)Nc2cc(Cl)c(O)c3ncccc23)cc1	-2.2%	-49.3%	15.8µM*
O=C(c1ccc(S(=O)(=O)N2CCCC2)cc1)N1CCCCC1	-8.0%	-6.4%	2.9%
O=C(CCl)N=c1sccn1Cc1ccc(Cl)cc1Cl	5.9%	-18.0%	12.6µM*
